# Results reported in PubChem BioAssay AID434955 (Southern Research Specialized Biocontainment Screening …, 2010).
# About 880 (0.27%) of roughly 330,000 compounds were called active. Roughly 1% stayed inconclusive and do not appear here. The rule behind the calls is not given here. A selection follows.
# Test: beta-lactam sensitization of Mtb H37Rv, H37Rv (AID 434955);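 note: growth measured after seven days incubation then overnight dye step; 0% = bacteria only wells and 100% = bacteria with antibiotic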
# Settings: M. tuberculosis H37Rv growth with meropenem, percent inhibition, at 25 µM
# [1] = measured here: primary screen without meropenem
Compound,inhibition (stronger effect = higher value),inhibition [1] [%]
CSc1ccc(CN2C(=O)NC3(CCCCCC3)C2=O)cc1,19.2% (inactive),5.94
CCN(CC)CCNCC(=O)Nc1ccc(Oc2ccccc2)cc1,-3.27% (inactive),3.64
COc1ccc(N2CCN(C(=O)CCNC(=O)c3ccc(Br)cc3)CC2)cc1,-10.2% (inactive),-3.75
O=C(NCc1ccccc1)C(c1ccco1)N(C(=O)c1csnn1)c1ccccc1F (configuration not stated),-3.66% (inactive),-4.47
COc1ccccc1CN1CC(C(=O)NCCc2cn[nH]c2)CCC1=O (configuration not stated),-1.38% (inactive),3.44
CC1=NCCN1S(=O)(=O)c1ccc(Br)c(C)c1,5.04% (inactive),10.8
Cn1c(SCC(=O)N2CCOCC2)nnc1-c1ccc(NC(=O)c2ccccc2F)cc1,-1.25% (inactive),-0.23
Cc1ccc(S(=O)(=O)N(C)CC(=O)OCC(=O)N2CC(=O)Nc3ccccc32)cc1,-3.86% (inactive),-0.77
Cc1csc(Nc2ccc(Cl)cc2)[n+]1-c1ccc(Cl)cc1,5.09% (inactive),-4.07
C=CCC(NCc1ccco1)c1ccc(OC)cc1 (configuration not stated),-0.53% (inactive),-3.95
CCCc1ccc(-c2c(C)sc(NC(=O)c3ccnn3C)c2C#N)cc1,15.9% (inactive),-4.16
N#Cc1ccc(OCCN2C(=O)NC3(CCSC3)C2=O)cc1 (configuration not stated),-7.2% (inactive),-8.16
CN(C)CCn1c2c(c(SCC(=O)Nc3ccccc3C(F)(F)F)nc1=O)CCCC2,-6.06% (inactive),-5.4
O=C(NCCc1ccccc1)C1CCC(Cn2c(=O)c3ccccc3n(Cc3cccnc3)c2=O)CC1 (configuration not stated),19.4% (inactive),2.41
O=S(=O)(NCC1CC1)c1ccc(F)c(Cl)c1,-3.45% (inactive),1.07
O=C(Nc1ccccc1Cl)/C(Cl)=C(\Cl)S(=O)c1ccccc1 (configuration not stated),100% (inactive),100
O=C(Oc1c(-c2ccco2)oc2ccccc2c1=O)c1cccnc1,92.5% (inactive),91.2
Cc1ccc(OCC(=O)Oc2ccccc2[N+](=O)[O-])cc1,-3.48% (inactive),-11.4
O=C1NC2(CCCCC2)N=C1c1ccccc1,-10.1% (inactive),-2.99
Cc1cc(NC(=O)c2ccccc2C)no1,-1.93% (inactive),3.81
Cc1n[nH]c(=O)c2c(NC(=O)CSc3cc(Cl)ccc3Cl)oc(C)c12,-5.41% (inactive),-1.99

Compound,inhibition (stronger effect = higher value),inhibition [1] [%]
CC(C)C(=O)Nc1nnc(SCC(=O)N2C(C)CCCC2C)s1 (configuration not stated),0.21% (inactive),10.7
Cc1ccc2c(c1)-c1c(ssc1=S)C(C)(C)N2C(=O)CN1C(=O)c2ccccc2C1=O,-4.41% (inactive),-1.91
CC1Sc2ccc(C(=O)NCc3ccccc3Cl)cc2NC1=O (configuration not stated),6.05% (inactive),2.96
COc1cc(C2C(C(=O)OCCC#N)=C(C)NC3=C2S(=O)(=O)c2ccccc23)cc(OC)c1OC (configuration not stated),4.16% (inactive),1.07
COc1ccc(-c2cc(=O)oc3cc(OC(C)C(=O)Nc4ccc(CN5CCOCC5)cc4)ccc23)cc1 (configuration not stated),98.4% (inactive),96.8
CC(Sc1nnc2c(n1)C1CCC2(C)C1(C)C)C(=O)Nc1ccccc1 (configuration not stated),-4.99% (inactive),-6.12
Nn1c(SCC(=O)Nc2ccc3c(c2)CCC3)nnc1C1CC1,-4.28% (inactive),-7.87
C/C=C(\C)C(=O)NCCN1C2=NC[C@H](Cc3ccc(O)cc3)N2C[C@@H]1Cc1ccc(OC)cc1,-14.9% (inactive),-6
CSCCC(Nc1ccc(S(=O)(=O)N2CCOCC2)cc1[N+](=O)[O-])C(=O)OCC(=O)N(C(C)C)C(C)C (configuration not stated),3.64% (inactive),2.01
CCCCC(C(=O)NC(C)(C)C)N(Cc1ccccc1)C(=O)c1snc(C(N)=O)c1N (configuration not stated),-2.34% (inactive),4.81
Fc1ccc2c(c1)C(c1cccnc1)=NNC(c1cccs1)=N2,31% (inactive),4.96
Cc1ccc(-c2csc(NC(=O)C3=COCCO3)n2)cc1C,92.7% (inactive),99.3
CN(CC(=O)Nc1ccc(S(=O)(=O)N2CCCC2)cc1)Cc1ccc(Cl)c(Cl)c1,1.99% (inactive),0.57
C=C(C)c1cccc(C(C)(C)NC(=O)N2CCN(c3ncccn3)CC2)c1,-9.15% (inactive),-8.65
O=C1C=C(c2ccnc3cc(Cl)ccc23)C[C@@H](c2ccc3c(c2)OCO3)C1,52.4% (inactive),50.9
CCc1ccc(/C=N/NC(=O)c2ccc(OC3CCCC3)cc2)s1,2.88% (inactive),3.87
Cc1ccc(-n2cc(CN(C)Cc3nccn3C)c(-c3cccc(C)c3)n2)cc1,98.9% (inactive),99.4
O=C(NC(=S)N1CCN(Cc2ccccc2)CC1)c1ccccc1,36.8% (inactive),-3.71
CC(OC(=O)CN1C(=O)C2CCCCC2C1=O)C(=O)Nc1ncc(Cl)cc1Cl (configuration not stated),-4.66% (inactive),4.44
C/C(Cc1ccccc1)=N\NC(=O)CNC(=O)c1ccccc1Cl,-6.3% (inactive),2.92
CCc1cccc(C)c1NC(=O)COC(=O)Cc1ccsc1,-1.39% (inactive),2.58

Compound,inhibition (stronger effect = higher value),inhibition [1] [%]
O=S(=O)(c1ccc(F)cc1)N1CCN=C1SCc1cccc(F)c1,9.8% (inactive),11.2
NC(=O)C1CCN(C(=O)/C(=C/c2ccco2)NC(=O)c2ccccc2)CC1,-2.14% (inactive),-8.97
CCCCNCc1ccc(SC)cc1,-3.24% (inactive),-0.62
O=C1CC(=O)Nc2cc(S(=O)(=O)N3CCN(c4cccc(C(F)(F)F)c4)CC3)ccc2N1,-1.42% (inactive),4.41
Cc1ccc(N2C(=O)CC(NCc3ccc4c(c3)OCO4)C2=O)cc1Cl (configuration not stated),-7.15% (inactive),0.64
COc1cc(NC(=S)N2CCCC(C)C2)cc(OC)c1OC (configuration not stated),0.37% (inactive),3.47
CCOc1ccc(NC(=O)C(C)N2C(=O)c3ccccc3C2=O)cc1 (configuration not stated),-0.05% (inactive),0.73
CC(C)NS(=O)(=O)c1ccc(CCC(=O)N2CCOCC2)cc1,-4.86% (inactive),-6.67
CC(=O)OCCC(C)C,-5.13% (inactive),-1
CCOC(=O)c1cn[nH]c1NC(=S)Nc1ccccc1,-8.22% (inactive),-3.62
CCCCNC(=O)Cn1nc(C)c(S(=O)(=O)N2CCOCC2)c1C,-4.34% (inactive),-4.6
Fc1ccc(N2N=C(c3cccs3)CC2c2ccco2)c(F)c1 (configuration not stated),35.4% (inactive),9.4
Cc1ccc(N(CC(=O)NC2CCCCC2)C(=O)CCCC(=O)Nc2ccccn2)c(C)c1,-1.33% (inactive),-1.01
CCSC1=NCCN1C(=O)c1ccc(S(=O)(=O)N(CC)CC)cc1,6.44% (inactive),0.45
COc1ccccc1-c1oc2ccccc2c1C#CCCCCO,10.7% (inactive),7.25
CC(C)OC(=O)CN1CCN(c2ccc(Cl)cc2)CC1,-3.97% (inactive),-7.14
O=C(Nc1cccnc1)c1noc2c1CCCCC2,2.93% (inactive),-8.89
COc1ccc(S(=O)(=O)N2CCCCC2)cc1NC(=O)c1cc([N+](=O)[O-])ccc1N1CCOCC1,-11.2% (inactive),-3.23
COC(=O)CC(=O)N1CCN(c2ccc(Cl)c(Cl)c2)CC1,-8.83% (inactive),97.6
Cc1cccc(NC(=O)C(C)N2C(=O)C3C4CC(C(Br)C4Br)C3C2=O)c1 (configuration not stated),-22.1% (inactive),-16.2
CC(C)c1ccc(NC(=O)CCN2C(=O)c3ccc([N+](=O)[O-])cc3C2=O)cc1,-2.88% (inactive),-6.43

Compound,inhibition (stronger effect = higher value),inhibition [1] [%]
Cc1nc(COc2cccc(Cl)c2)sc1C(=O)/C=C/N(C)C,-4.65% (inactive),-0.85
C/C(=N/NC(=O)CSc1ccccn1)c1ccc([N+](=O)[O-])cc1,-3.17% (inactive),6.64
O=C(NC(=O)c1ccccc1)Nc1ccccc1O,0.65% (inactive),3
O=C1[C@@H]2C(c3cccnc3)=NO[C@@H]2C(=O)N1c1ccc(Cl)cc1Cl,-5.66% (inactive),0.68
C[C@@H]1C[C@@H]2O[C@H]2/C=C\C=C\C(=O)Cc2c(Cl)c(O)cc(O)c2C(=O)O1,29.7% (inactive),18.4
CCc1ccc2[nH]c(=O)c(Cc3ccccc3)c(O)c2c1,-0.83% (inactive),-2.95
O=C(C1CCCN1S(=O)(=O)c1ccc(Br)cc1)N1CCOCC1 (configuration not stated),-1.22% (inactive),0.94
Cc1c(NC(=O)C(C)OC(=O)c2cc3c4ccccc4n(C)c3s2)c(=O)n(-c2ccccc2)n1C (configuration not stated),4.17% (inactive),3.63
O=C(CSC1CC(=O)N(CCc2ccccc2)C1=O)Nc1ccc(Cl)cc1 (configuration not stated),-1.52% (inactive),-3.81
CCOc1ccc(C(O)Cn2c(=N)n(CCN3CCCCC3)c3ccccc32)cc1 (configuration not stated),8.31% (inactive),3.41
O=S(=O)(Nc1ccc(Cl)cn1)c1cnc(Cl)c(Br)c1,-1.47% (inactive),-1.06
Cc1cc(NC(=O)OC(C)C)ccc1-c1ccc(NC(=O)OC(C)C)cc1C,0.85% (inactive),-5.74
CCNC(=O)CC1C(=O)N(c2ccc(OC)cc2)C(=O)N1CCOC (configuration not stated),7.04% (inactive),-0.36
COC(=O)Cc1ccc(NC(=S)NCc2ccco2)cc1,-6.59% (inactive),47.6
Cc1cccc([C@@H]2[C@@H]3C(=O)N(C)C(=O)[C@@H]3[C@@H]3C(=O)Nc4ccccc4C(=O)N23)c1,-6.47% (inactive),-0.42
O=C1c2ccccc2C(=O)N1CCOc1ccc(F)cc1,-2.05% (inactive),-1.56
Cn1cc(CCC(=O)N2CCCC(C(=O)c3ccc(C(C)(C)C)cc3)C2)cn1 (configuration not stated),0.49% (inactive),4.84
CCSCc1nc(N)nc(NCCc2ccccc2)n1,0.44% (inactive),4.31
